# Test results taken from PMC7862700, “An all-to-all approach to the identification of sequence-specific readers for epigenetic DNA modifications on cytosine”.
# Tests used:
# Assay in all cases: DAPPL (digital affinity profiling via proximity ligation, sequencing); 10 mM Tris-HCl pH 7.5, 50 mM NaCl, 1 mM DTT, 4% glycerol, room temperature, 30 min; GST-TFs on glutathione beads, 16-mer random dsDNA library, 0.1% formaldehyde crosslink after washing; high values mean tight binding
# FLI1 = target: T1, FLI1 (Homo sapiens, UniProt Q01543 1-452); details: protein: recombinant; tags: N-terminal GST; dsDNA, one strand shown
# T1 sequence: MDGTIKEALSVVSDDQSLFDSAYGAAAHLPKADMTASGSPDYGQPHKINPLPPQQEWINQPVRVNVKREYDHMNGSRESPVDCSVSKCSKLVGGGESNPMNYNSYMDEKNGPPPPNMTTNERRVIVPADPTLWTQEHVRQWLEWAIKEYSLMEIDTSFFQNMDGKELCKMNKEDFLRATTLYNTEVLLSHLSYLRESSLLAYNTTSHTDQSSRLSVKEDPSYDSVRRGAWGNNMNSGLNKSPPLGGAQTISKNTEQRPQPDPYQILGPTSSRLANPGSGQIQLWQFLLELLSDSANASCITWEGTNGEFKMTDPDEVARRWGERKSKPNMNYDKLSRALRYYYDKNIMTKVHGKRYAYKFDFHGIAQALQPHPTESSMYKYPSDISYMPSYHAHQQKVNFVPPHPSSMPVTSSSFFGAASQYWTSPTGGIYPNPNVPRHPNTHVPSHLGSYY
# In short: (§1)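 The binding signal reported is, for every hexamer, its read frequency for a factor over its read frequency for the tag-only sample. Reads came from pools of yeast-expressed, GST-fused human transcription factors on glutathione beads, barcoded with DNA and mixed with that sample, which were incubated with 200 nmole of a random double-stranded 16-mer DNA library in Tris/NaCl/DTT/glycerol buffer at room temperature for 30 min. After washing, the pools were crosslinked with 0.1% formaldehyde, proximity-ligated with BsaI/T4 ligase for 1 h at 37 °C, PCR-amplified and sequenced on an Illumina NextSeq500.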
# ELK1 = target: T2, ELK1 (Homo sapiens, UniProt P19419 1-428); details: protein: recombinant; tags: N-terminal GST; dsDNA, one strand shown
# T2 sequence: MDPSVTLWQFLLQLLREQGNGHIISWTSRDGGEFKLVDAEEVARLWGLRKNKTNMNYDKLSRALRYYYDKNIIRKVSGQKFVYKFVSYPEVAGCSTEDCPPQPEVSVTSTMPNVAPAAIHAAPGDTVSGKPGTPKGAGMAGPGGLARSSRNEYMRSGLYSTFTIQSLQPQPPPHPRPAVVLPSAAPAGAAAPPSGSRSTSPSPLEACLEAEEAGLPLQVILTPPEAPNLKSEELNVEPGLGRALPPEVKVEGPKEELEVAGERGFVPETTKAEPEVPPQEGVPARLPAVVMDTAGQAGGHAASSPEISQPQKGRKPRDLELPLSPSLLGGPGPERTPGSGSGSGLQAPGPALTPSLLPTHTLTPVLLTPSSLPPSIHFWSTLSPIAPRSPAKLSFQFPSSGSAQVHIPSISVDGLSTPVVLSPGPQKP
# In short: as §1
# GABPA = target: T3, GABPA (Homo sapiens, UniProt Q06546 1-454); details: protein: recombinant; tags: N-terminal GST; dsDNA, one strand shown
# T3 sequence: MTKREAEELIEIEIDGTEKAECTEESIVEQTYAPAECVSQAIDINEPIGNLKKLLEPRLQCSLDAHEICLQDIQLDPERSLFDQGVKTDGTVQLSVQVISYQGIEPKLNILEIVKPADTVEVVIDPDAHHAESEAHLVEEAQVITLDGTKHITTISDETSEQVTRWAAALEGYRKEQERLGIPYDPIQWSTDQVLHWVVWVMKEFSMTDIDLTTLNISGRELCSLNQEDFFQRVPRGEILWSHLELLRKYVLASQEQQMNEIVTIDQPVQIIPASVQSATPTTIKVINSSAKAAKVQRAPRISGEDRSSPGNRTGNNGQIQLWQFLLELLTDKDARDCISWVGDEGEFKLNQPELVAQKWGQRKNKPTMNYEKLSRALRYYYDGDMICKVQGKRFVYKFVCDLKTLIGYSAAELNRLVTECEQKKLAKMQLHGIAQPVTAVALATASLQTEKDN
# In short: as §1
# ERG = target: T4, ERG (Homo sapiens, UniProt P11308 1-479); details: protein: recombinant; tags: N-terminal GST; dsDNA, one strand shown
# T4 sequence: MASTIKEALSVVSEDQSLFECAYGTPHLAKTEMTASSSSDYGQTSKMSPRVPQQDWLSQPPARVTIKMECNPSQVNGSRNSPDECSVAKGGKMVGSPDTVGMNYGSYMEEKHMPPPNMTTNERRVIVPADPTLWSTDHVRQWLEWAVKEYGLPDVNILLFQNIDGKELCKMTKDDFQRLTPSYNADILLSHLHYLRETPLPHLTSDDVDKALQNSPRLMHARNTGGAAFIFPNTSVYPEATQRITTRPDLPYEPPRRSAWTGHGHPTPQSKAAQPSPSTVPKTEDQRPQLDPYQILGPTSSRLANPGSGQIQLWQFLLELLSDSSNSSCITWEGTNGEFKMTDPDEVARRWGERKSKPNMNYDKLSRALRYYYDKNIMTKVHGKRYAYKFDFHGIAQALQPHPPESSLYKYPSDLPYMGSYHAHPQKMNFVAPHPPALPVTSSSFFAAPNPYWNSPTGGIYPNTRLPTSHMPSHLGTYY
# In short: as §1
# ELF1 = ELF1 (Homo sapiens, UniProt P32519 1-619); details: protein: recombinant; tags: N-terminal GST; dsDNA, one strand shown
# ELF1, sequence (P32519 whole entry): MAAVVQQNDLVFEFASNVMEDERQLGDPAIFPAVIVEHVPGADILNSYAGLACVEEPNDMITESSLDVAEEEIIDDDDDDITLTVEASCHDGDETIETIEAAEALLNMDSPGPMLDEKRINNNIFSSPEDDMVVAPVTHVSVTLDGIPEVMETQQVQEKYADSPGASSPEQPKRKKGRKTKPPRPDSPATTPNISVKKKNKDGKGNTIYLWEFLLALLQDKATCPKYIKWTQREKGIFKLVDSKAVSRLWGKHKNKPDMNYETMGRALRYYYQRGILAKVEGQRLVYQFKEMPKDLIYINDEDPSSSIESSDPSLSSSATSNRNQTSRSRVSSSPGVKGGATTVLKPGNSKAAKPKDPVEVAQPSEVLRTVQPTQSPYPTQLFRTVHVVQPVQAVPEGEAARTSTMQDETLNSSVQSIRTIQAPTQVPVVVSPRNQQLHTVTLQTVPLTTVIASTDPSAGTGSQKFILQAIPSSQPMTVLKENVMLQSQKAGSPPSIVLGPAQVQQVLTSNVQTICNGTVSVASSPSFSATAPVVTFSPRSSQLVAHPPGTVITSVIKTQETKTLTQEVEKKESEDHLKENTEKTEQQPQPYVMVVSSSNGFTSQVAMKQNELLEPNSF
# In short: as §1
# EHF = target: T5, EHF (Homo sapiens, UniProt Q9NZC4 1-300); details: protein: recombinant; tags: N-terminal GST; dsDNA, one strand shown
# T5 sequence: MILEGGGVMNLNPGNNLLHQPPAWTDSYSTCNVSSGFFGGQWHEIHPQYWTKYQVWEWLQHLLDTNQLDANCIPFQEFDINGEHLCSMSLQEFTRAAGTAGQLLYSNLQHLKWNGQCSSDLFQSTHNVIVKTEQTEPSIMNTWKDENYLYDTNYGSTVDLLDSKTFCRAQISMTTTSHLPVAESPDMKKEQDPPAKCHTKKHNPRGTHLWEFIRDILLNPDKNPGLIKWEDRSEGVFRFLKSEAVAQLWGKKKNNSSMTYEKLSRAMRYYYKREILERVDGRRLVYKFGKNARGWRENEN
# In short: as §1
# SPI1 = SPI1 (Homo sapiens, UniProt P17947 1-270); details: protein: recombinant; tags: N-terminal GST; dsDNA, one strand shown
# In short: as §1
# SPIB = SPIB (Homo sapiens, UniProt Q01892 1-262); details: protein: recombinant; tags: N-terminal GST; dsDNA, one strand shown
# SPIB, sequence (Q01892 whole entry): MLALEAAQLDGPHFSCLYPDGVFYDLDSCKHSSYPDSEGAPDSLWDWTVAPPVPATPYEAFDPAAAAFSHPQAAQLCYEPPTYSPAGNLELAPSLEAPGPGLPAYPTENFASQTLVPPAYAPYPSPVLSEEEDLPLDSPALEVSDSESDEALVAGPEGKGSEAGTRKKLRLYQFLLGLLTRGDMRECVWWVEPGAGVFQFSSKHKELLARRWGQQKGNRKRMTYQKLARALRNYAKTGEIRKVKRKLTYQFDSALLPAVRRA
# In short: as §1
# ELK3 = target: T6, ELK3 (Homo sapiens, UniProt P41970 1-407); details: protein: recombinant; tags: N-terminal GST; dsDNA, one strand shown
# T6 sequence: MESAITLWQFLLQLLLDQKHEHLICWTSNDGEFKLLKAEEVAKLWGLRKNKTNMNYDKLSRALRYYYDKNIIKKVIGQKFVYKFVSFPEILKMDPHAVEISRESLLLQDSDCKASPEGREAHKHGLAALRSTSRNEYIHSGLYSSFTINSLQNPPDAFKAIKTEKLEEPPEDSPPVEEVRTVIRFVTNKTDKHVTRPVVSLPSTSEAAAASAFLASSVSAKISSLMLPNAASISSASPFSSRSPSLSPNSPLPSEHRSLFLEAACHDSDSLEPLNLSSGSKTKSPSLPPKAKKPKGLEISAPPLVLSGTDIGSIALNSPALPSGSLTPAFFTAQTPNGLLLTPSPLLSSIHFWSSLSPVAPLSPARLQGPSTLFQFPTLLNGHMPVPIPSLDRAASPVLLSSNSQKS
# In short: as §1
# FEV = target: T7, FEV (Homo sapiens, UniProt Q99581 1-238); details: protein: recombinant; tags: N-terminal GST; dsDNA, one strand shown
# T7 sequence: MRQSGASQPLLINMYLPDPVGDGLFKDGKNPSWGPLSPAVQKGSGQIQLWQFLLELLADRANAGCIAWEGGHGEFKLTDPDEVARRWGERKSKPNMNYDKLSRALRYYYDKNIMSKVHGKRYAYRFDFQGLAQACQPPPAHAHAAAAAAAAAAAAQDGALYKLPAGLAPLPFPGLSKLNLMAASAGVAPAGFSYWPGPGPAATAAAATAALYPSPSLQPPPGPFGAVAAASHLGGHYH
# In short: as §1
# ETV5 = ETV5 (Homo sapiens, UniProt P41161 1-510); details: protein: recombinant; tags: N-terminal GST; dsDNA, one strand shown
# ETV5, sequence (P41161 whole entry): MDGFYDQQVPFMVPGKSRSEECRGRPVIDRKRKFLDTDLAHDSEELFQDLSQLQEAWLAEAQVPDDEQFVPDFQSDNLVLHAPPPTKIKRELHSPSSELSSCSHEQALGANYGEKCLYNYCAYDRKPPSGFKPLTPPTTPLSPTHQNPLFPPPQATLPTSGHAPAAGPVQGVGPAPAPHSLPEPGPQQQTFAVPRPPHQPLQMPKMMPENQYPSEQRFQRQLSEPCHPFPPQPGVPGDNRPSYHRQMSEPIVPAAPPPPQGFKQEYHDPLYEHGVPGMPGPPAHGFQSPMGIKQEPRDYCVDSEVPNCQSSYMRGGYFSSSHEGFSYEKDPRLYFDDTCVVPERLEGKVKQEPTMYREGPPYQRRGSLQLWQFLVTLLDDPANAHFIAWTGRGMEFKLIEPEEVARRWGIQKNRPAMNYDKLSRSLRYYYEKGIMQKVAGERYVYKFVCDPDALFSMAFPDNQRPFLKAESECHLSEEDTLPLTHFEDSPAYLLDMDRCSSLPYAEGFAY
# In short: as §1
# HSF1 = HSF1 (Homo sapiens, UniProt Q00613 1-529); details: protein: recombinant; tags: N-terminal GST; chain copies: 3; dsDNA, one strand shown
# HSF1, sequence (Q00613 whole entry): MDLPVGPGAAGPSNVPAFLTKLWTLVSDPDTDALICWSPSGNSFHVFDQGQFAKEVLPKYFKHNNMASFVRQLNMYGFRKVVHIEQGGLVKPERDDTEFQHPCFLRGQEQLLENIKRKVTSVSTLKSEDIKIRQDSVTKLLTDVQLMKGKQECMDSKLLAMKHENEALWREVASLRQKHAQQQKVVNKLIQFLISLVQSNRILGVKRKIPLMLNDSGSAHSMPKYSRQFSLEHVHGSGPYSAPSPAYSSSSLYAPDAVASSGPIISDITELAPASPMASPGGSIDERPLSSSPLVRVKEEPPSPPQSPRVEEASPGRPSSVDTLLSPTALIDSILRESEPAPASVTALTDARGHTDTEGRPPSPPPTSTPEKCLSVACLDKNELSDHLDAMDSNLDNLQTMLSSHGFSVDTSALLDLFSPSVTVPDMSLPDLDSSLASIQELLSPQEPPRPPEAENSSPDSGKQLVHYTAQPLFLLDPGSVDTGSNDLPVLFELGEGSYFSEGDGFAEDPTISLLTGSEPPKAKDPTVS
# In short: as §1
# SPIC = target: T8, SPIC (Homo sapiens, UniProt Q8N5J4 1-248); details: protein: recombinant; tags: N-terminal GST; dsDNA, one strand shown
# T8 sequence: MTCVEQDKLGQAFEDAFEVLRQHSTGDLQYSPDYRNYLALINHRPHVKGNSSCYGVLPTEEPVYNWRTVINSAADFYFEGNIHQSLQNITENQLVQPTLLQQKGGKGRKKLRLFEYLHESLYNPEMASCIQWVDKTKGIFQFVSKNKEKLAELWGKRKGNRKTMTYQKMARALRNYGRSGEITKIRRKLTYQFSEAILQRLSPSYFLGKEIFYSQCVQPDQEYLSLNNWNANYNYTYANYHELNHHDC
# In short: as §1
# ELF4 = ELF4 (Homo sapiens, UniProt Q99607 1-663); details: protein: recombinant; tags: N-terminal GST; dsDNA, one strand shown
# ELF4, sequence (Q99607 whole entry): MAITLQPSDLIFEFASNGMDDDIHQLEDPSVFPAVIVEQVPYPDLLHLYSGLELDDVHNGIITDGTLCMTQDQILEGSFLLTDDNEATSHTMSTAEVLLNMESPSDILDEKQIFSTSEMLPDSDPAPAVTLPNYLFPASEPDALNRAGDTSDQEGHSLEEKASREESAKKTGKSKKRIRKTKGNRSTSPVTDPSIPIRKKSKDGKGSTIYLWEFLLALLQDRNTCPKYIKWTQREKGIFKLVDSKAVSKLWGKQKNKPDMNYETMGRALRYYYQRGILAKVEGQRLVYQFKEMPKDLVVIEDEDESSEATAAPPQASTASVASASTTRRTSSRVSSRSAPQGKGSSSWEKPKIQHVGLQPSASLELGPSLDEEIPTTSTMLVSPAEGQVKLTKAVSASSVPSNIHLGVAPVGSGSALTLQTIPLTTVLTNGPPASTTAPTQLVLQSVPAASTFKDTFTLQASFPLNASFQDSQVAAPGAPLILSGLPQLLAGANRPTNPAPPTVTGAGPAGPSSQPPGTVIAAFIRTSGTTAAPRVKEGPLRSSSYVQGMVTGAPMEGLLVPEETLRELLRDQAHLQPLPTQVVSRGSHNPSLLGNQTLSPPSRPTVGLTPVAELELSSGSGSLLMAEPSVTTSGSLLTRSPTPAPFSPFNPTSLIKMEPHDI
# In short: as §1
# ELK4 = target: T9, ELK4 (Homo sapiens, UniProt P28324-2 1-405); details: protein: recombinant; tags: N-terminal GST; dsDNA, one strand shown
# T9 sequence: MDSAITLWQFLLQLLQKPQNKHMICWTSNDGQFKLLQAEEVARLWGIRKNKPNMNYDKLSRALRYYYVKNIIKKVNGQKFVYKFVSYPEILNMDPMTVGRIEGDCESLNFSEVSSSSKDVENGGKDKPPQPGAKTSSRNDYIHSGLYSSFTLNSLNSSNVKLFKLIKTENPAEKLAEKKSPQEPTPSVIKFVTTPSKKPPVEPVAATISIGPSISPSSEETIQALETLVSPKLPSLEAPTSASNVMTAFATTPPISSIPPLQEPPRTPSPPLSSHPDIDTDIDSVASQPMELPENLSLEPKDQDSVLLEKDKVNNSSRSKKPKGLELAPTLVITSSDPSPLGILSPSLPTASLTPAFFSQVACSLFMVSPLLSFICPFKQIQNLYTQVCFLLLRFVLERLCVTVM
# In short: as §1
# ETV2 = target: T10, ETV2 (Homo sapiens, UniProt O00321 1-342); details: protein: recombinant; tags: N-terminal GST; dsDNA, one strand shown
# T10 sequence: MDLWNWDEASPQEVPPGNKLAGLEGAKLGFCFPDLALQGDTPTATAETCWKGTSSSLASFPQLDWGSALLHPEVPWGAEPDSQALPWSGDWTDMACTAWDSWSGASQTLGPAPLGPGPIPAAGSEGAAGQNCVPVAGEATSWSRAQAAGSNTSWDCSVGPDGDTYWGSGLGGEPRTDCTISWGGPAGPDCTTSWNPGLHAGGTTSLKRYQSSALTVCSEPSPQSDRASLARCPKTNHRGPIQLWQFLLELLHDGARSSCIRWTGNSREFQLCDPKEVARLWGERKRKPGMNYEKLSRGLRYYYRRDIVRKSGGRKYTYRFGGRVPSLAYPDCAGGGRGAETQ
# In short: as §1
# ELF3 = target: T11, ELF3 (Homo sapiens, UniProt P78545 1-371); details: protein: recombinant; tags: N-terminal GST; dsDNA, one strand shown
# T11 sequence: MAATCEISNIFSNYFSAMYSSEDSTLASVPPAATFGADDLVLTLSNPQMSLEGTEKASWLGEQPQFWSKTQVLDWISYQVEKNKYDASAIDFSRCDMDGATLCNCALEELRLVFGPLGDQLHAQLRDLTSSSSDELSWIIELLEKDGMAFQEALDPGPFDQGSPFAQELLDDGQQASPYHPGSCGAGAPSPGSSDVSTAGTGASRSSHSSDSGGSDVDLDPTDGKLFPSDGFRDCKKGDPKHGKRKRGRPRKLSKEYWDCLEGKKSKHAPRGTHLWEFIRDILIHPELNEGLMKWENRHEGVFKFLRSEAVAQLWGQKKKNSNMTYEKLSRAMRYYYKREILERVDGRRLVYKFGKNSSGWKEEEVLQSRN
# In short: as §1
# ETV1 = ETV1 (Homo sapiens, UniProt P50549 1-477); details: protein: recombinant; tags: N-terminal GST; dsDNA, one strand shown
# ETV1, sequence (P50549 whole entry): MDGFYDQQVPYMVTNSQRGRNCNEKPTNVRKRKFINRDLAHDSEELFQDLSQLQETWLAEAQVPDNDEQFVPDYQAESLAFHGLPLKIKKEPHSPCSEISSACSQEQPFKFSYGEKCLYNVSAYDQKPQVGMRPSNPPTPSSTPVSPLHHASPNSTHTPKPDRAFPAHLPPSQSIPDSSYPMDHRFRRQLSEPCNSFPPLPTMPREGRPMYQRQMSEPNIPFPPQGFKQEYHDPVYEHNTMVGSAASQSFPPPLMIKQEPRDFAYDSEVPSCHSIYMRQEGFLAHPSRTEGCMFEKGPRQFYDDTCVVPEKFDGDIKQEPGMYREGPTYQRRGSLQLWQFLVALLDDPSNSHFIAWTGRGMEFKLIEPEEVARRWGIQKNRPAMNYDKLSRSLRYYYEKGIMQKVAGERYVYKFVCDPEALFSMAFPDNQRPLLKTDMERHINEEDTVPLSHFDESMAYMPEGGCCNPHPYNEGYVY
# In short: as §1
sequence,measurement,setting,value
AAACTG,binding signal,FLI1,"1.09 fold enrichment (6-mer frequency, TF over GST control)"
same,binding signal,ELK1,"1.11 fold enrichment (6-mer frequency, TF over GST control)"
same,binding signal,GABPA,"1.17 fold enrichment (6-mer frequency, TF over GST control)"
same,binding signal,ERG,"1.01 fold enrichment (6-mer frequency, TF over GST control)"
same,binding signal,ELF1,"1.09 fold enrichment (6-mer frequency, TF over GST control)"
same,binding signal,EHF,"1.06 fold enrichment (6-mer frequency, TF over GST control)"
same,binding signal,SPI1,"1.12 fold enrichment (6-mer frequency, TF over GST control)"
same,binding signal,SPIB,"1.1 fold enrichment (6-mer frequency, TF over GST control)"
same,binding signal,ELK3,"1.32 fold enrichment (6-mer frequency, TF over GST control)"
same,binding signal,FEV,"1.06 fold enrichment (6-mer frequency, TF over GST control)"
same,binding signal,ETV5,"1.09 fold enrichment (6-mer frequency, TF over GST control)"
same,binding signal,HSF1,"1.01 fold enrichment (6-mer frequency, TF over GST control)"
same,binding signal,SPIC,"1.07 fold enrichment (6-mer frequency, TF over GST control)"
same,binding signal,ELF4,"1.1 fold enrichment (6-mer frequency, TF over GST control)"
same,binding signal,ELK4,"1.06 fold enrichment (6-mer frequency, TF over GST control)"
same,binding signal,ETV2,"1.09 fold enrichment (6-mer frequency, TF over GST control)"
same,binding signal,ELF3,"1.01 fold enrichment (6-mer frequency, TF over GST control)"
same,binding signal,ETV1,"1.13 fold enrichment (6-mer frequency, TF over GST control)"
